From PubChem BioAssay AID939 (National Center for Advancing Translational Sciences (NCATS), 2007) come the findings set out here.

Results filed as inconclusive are left out. Activity calls are given as the source filed them. The call rests on the fitted dose curve; in most records, active means well fitted activation curve with a large enough effect in the main read-out, with a control signal flat; inconclusive means small, poorly fitted or top-dose-only effect, or effect the other way, or a change in a side signal; inactive means no such curve, though single readings can be large or run the other way.

Assay [1] is described as follows: Confirmation Concentration-Response Assay for Agonists of the Thyroid Stimulating Hormone Receptor. On activation: % of control where 0% means no effect. The conditions noted are these: HEK293 TSHR-CNG cells, membrane potential dye, cAMP; measured here: parental HEK293 counter-screen max. An outline of the steps:
(§1)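 TSHR+CNG HEK293 cells plated 20–36 h; membrane potential dye + 100 uM RO 20-1724, 60 min RT; cpd 30 min; fluorescence em 590 nm, bottom read. Parental CNG cells counterscreen endogenous targets.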

In assay [2] the target is Thyrotropin receptor (Homo sapiens) (UniProt P16473). Described as above. The conditions noted are these: HEK293 TSHR-CNG cells, membrane potential dye, cAMP; series mostly up to 25.6 µM. The gist of the method: as §1
Potency means the concentration at half of the fitted maximal effect.

Chain of Thyrotropin receptor (Homo sapiens) (P16473 whole entry, looked up): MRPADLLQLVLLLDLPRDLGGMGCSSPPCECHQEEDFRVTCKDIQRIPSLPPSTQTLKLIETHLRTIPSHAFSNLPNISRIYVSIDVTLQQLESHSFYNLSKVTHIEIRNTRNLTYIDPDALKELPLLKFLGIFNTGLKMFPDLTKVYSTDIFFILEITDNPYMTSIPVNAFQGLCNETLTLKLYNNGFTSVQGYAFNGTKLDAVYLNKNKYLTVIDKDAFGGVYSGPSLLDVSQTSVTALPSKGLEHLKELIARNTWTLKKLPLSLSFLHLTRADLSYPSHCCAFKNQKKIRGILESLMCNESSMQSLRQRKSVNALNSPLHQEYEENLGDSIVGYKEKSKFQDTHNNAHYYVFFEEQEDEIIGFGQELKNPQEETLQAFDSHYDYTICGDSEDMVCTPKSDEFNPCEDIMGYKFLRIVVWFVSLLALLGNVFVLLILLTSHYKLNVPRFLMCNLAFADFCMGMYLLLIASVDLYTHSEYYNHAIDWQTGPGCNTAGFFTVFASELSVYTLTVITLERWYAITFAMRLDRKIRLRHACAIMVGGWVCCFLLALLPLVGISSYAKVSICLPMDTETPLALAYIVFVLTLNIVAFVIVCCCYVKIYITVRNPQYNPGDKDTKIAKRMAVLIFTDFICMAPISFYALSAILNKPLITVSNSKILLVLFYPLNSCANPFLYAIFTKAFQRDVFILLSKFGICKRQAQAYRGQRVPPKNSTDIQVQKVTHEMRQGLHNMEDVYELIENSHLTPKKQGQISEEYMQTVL

Consider `CCc1ccc(-c2nc(CN3CCC(C(=O)N4CCN(c5ccccc5)CC4)CC3)c(C)o2)cc1`, for which, in assay [1], the max response is 12.8%.
Regarding `Cc1cnc(NC(=O)c2ccc3c(c2)C(=O)N(Cc2ccco2)C3=O)s1`, in assay [1], the max response is -10.7%.
Take `CCCC(=O)C1=C(SCC)CC(C)(C)C(C(=O)OC)C1=O` (centres undefined): in assay [1], the max response was 9.56%. Further, the Potency entry in assay [2] was “inactive”.
For `Cc1ccccc1-c1nc(CN2CCC(C(=O)N3CCN(c4ccccn4)CC3)CC2)c(C)o1` the same measures were 17.1% and “inactive”.
The corresponding values for `O=C1CC(c2ccco2)CC2=C1C(c1ccccc1)n1nc(C(F)(F)F)nc1N2` (centres undefined) are -7.22% and 1 µM (active).
For `CCOC(=O)C1C(=O)Nc2nc(C)nn2C1c1ccccc1` (centres undefined) the same measures were -7.34% and “inactive”.
In the case of `CCOC(=O)CSc1nnc(NC(=O)c2cccc(S(=O)(=O)N3CCCCC3)c2)s1`, in assay [1], the max response is -6.14%.
The same measure, in the same setting: for `CC1(C)c2ccccc2N2CC(=O)NC21/C=C/c1ccco1` (centres undefined) the value was 9.74%.
Turning to `Cc1ccccc1NC(=O)N1C2CCCC1CC(NC(=O)C1CC1)C2` (centres undefined), the max response in assay [1] worked out at 20.1%.
Take `CCN(c1ccccc1)S(=O)(=O)c1ccc(Oc2ccc(-n3ccnc3)cc2)nc1`: the max response in assay [1] is -1.61%. Also, in assay [2], the Potency result was “inactive”.
The corresponding values for `O=C1C2C3CCCC3=C3CCCC3C2C(=O)N1c1ccc(Cl)cc1` (centres undefined) are -8.66% and 1.58 µM (active).
For `COC(=O)c1cc(NC2c3ccccc3C(=O)N2c2cccnc2)cc(C(=O)OC)c1` (centres undefined) the same measures were 17.7% and 12.6 µM (active).
Consider `CCOc1ccc(N(CC(=O)Nc2ccc(C)cc2)S(=O)(=O)c2c(C)noc2C)cc1`, for which the max response in assay [1] was found to be 5.32%. Besides, the Potency entry in assay [2] was “inactive”.
As to `CC(c1ccco1)N(C(=O)c1ccc(Cl)s1)c1ccccn1` (centres undefined), the max response in assay [1] is 8.8%.
Turning to `O=C(COC(=O)C12CC3CC(CC(C3)C1)C2)NCc1ccco1`, in assay [1], the max response was -5.29%. Also, in assay [2], the Potency is 2 µM (active).
